The values that follow come from PubChem BioAssay AID1494157 (National Center for Advancing Translational Sciences (NCATS), 2020).

Inconclusive results are not listed. A number with no mark means an inactive call. Active and inactive are the calls of the source. Calls come from the whole dose curve.

The test is described as follows: Confirmatory qHTS for inhibitors of MERS-S pseudo-typed particle cell entry. The note with it: MERS-S pseudotyped particle entry, luciferase reporter; series mostly up to 57.1 µM; activity change, negative = inhibition: at the top concentration. Background: In qHTS, concentration-response curves come from the screen itself.
Regarding `COC(=O)C[C@](O)(CCCC(C)(C)O)C(=O)O[C@@H]1C(OC)=C[C@]23CCCN2CCc2cc4c(cc2[C@H]13)OCO4`, the Potency was 0.607 µM (active). The same measure, in the same setting: then `C[C@@H](c1nc(-c2ccc(C#N)cc2)cs1)[C@](O)(Cn1cncn1)c1cc(F)ccc1F`, with 5.41 µM (active); and `C[C@@H]1CCO[C@H]2Cn3cc(C(=O)NCc4ccc(F)cc4F)c(=O)c(O)c3C(=O)N12`, with 0.0043 µM (active); and `CNC(=O)c1cc(Oc2ccc(NC(=O)Nc3ccc(Cl)c(C(F)(F)F)c3)c(F)c2)ccn1`, with 15.2 µM (active). Consider `COc1cc2nccc(Oc3ccc(NC(=O)NC4CC4)c(Cl)c3)c2cc1C(N)=O`, for which the Potency is 17.1 µM (active). For the compound `CC(C)(C)c1ccc(C(=O)CCCN2CCC(OC(c3ccccc3)c3ccccc3)CC2)cc1`, the Potency was 3.41 µM (active). Regarding `Cc1cn([C@H]2C[C@H](N=[N+]=[N-])[C@@H](CO)O2)c(=O)[nH]c1=O`, the Potency is 0.242 µM (active).

Regarding `CCCCN=C(N)N=C(N)N`, the “activity change, negative = inhibition” value is 0%.

`COc1ccc(Cc2nccc3cc(OC)c(OC)cc23)cc1OC`: the Potency is 4.82 µM (active).

Take `CN1CCC(=C2c3ccccc3CCc3sccc32)CC1`: the Potency was 15.2 µM (active). Regarding `N=C(N)c1ccc(OCCCCCOc2ccc(C(=N)N)cc2)cc1`, the Potency is 12.1 µM (active). In the case of `Cc1nnc2n1-c1sc(CCc3ccc(CC(C)C)cc3)cc1C(c1ccccc1Cl)=NC2C` (centres undefined), the Potency was 27.1 µM (active). Turning to `COc1cccc2c1C(=O)c1c(O)c3c(c(O)c1C2=O)C[C@@](O)(C(=O)CO)C[C@@H]3O[C@H]1C[C@H](N)[C@@H](O)[C@H](C)O1`, the Potency was 3.83 µM (active). Consider `O=c1c(C2CC(c3ccc(-c4ccc(Br)cc4)cc3)Cc3ccccc32)c(O)sc2ccccc12` (centres undefined), for which the Potency is 9.61 µM (active).

`C/C=C(/C)C(=O)O[C@H]1C(C)=CC23C(=O)C(C=C(CO)[C@@H](O)[C@]12O)[C@H]1[C@@H](C[C@H]3C)C1(C)C` (some centres undefined): the “activity change, negative = inhibition” value is -20.2%. As for `CC(C)OC(=O)OCOP(=O)(CO[C@H](C)Cn1cnc2c(N)ncnc21)OCOC(=O)OC(C)C`, the Potency is 0.0192 µM (active). The same measure, in the same setting: the same measure for `COc1cc(NS(C)(=O)=O)ccc1Nc1c2ccccc2nc2ccccc12`: 1.36 µM (active); for `CCSc1ccc2c(c1)N(CCCN1CCN(C)CC1)c1ccccc1S2`: 13.6 µM (active). Still for that read-out and setting: the same measure for `COc1cc2nccc(Oc3ccc(NC(=O)C4(C(=O)Nc5ccc(F)cc5)CC4)cc3)c2cc1OC`: 12.1 µM (active). As for `COc1ccc2cc3[n+](cc2c1OC)CCc1cc2c(cc1-3)OCO2`, the Potency is 9.61 µM (active). Turning to `CC(=O)[C@]1(O)Cc2c(O)c3c(c(O)c2[C@@H](O[C@H]2C[C@H](N)[C@H](O)[C@H](C)O2)C1)C(=O)c1ccccc1C3=O`, the Potency is 2.15 µM (active). Turning to `CCN1CCN(Cc2ccc(Nc3ncc(F)c(-c4cc(F)c5nc(C)n(C(C)C)c5c4)n3)nc2)CC1`, the Potency was 0.482 µM (active). As for `O=c1[nH]c(=O)n([C@H]2C[C@H](O)[C@@H](CO)O2)cc1C(F)(F)F`, the Potency was 6.81 µM (active). For the compound `O=C(Nc1ccc(Cl)cc1)Nc1ccc(Cl)c(C(F)(F)F)c1`, the Potency was 10.8 µM (active). For the compound `COc1cc([C@@H]2c3cc4c(cc3C(O[C@@H]3O[C@@H]5CO[C@@H](c6cccs6)OC5[C@H](O)[C@H]3O)C3COC(=O)[C@@H]32)OCO4)cc(OC)c1O` (some centres undefined), the Potency is 0.271 µM (active). On to `CCCCCCOC(=O)NC(=N)c1ccc(NCc2nc3cc(C(=O)N(CCC(=O)OCC)c4ccccn4)ccc3n2C)cc1`, for which the Potency was 19.2 µM (active). Same read-out and setting: the same measure for `CCCCCCCCCCCCOCCOCCOCCOCCOCCOCCOCCOCCOCCO`: 7.64 µM (active). Still for that read-out and setting: the same measure for `CCc1c2c(nc3ccc(OC(=O)N4CCC(N5CCCCC5)CC4)cc13)-c1cc3c(c(=O)n1C2)COC(=O)[C@]3(O)CC`: 15.2 µM (active). Consider `C=CC(=O)Nc1cc(Nc2nccc(-c3cn(C)c4ccccc34)n2)c(OC)cc1N(C)CCN(C)C`, for which the Potency is 6.81 µM (active).
